Screening results as filed in PubChem BioAssay.
Hits are enriched below; roughly 3.4% of the tested compounds scored in any of these assays.
ADAM17 inh = ADAM17 inhibition, QFRET primary screen; recombinant ADAM17, EDANS/DABCYL FRET peptide cleavage; inhibition, % at 6.95 µM; 370,000 compounds, 0.83% hits;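 active = inhibition above the mean of compounds lying between control limits plus 3 SD, set per campaign, cut at about 8.5% in these data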;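 also: 0% = DMSO-only wells as the low control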
sPLA2-III inh = Blocks human group III sPLA2 activity. QFRET BODIPY PC-A2 liposome hydrolysis, fluorescence. Q9NZ20. inhibition, % at 12.2 µM. 370,000 compounds, 0.56% hits;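 active = inhibition above mean plus 3 SD of compounds lying within the high and low control bounds, cut at about 19% in these data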;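 also: 0% = median of test compound wells and 100% = no enzyme DMSO wells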
Target sequence (Q9NZ20 whole entry, looked up): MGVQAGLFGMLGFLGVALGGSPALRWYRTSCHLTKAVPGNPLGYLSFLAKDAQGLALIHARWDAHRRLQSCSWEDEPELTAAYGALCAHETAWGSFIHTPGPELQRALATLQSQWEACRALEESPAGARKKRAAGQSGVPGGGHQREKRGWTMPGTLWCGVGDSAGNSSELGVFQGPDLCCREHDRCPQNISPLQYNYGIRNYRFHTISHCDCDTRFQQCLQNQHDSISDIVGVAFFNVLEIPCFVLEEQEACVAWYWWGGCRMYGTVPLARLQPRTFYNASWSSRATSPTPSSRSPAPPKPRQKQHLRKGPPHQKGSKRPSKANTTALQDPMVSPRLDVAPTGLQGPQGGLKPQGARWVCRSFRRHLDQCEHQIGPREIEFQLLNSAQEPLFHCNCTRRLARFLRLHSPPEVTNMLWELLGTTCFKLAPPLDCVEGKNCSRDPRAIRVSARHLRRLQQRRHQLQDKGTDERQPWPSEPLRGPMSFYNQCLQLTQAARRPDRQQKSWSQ
CendR NRP1 mod = NRP-1/CendR interaction modulation. O14786. FAM-RPARPAR peptide binding to NRP-1, fluorescence polarization. inhibition, % at 25 µM. 360,000 compounds, 0.85% hits;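 active = inhibition or corrected inhibition above about 18%, plus a signal ratio from 0.5 to 1.5, limit read from the data, passing the limit was not always enough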
proKLK7 act = activators of human kallikrein-7 zymogen. P49862. activation, % at 7 µM. 370,000 compounds, 0.9% hits. purified proKLK7, EDANS-DABCYL substrate fluorescence; 100% is mature enzyme control, 0% vehicle;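 active = activation above the mean of all tested compounds plus 3 SD, computed per campaign excluding outliers beyond control limits, cut at about 13% in these data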
ADAM10 inh = inhibits human ADAM10; recombinant ADAM10, EDANS/DABCYL FRET peptide cleavage, 3 h; 370,000 compounds, 0.62% hits; inhibition, % at 7 µM; O14672;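 active = inhibition above a per-campaign cutoff equal to the mean of compounds falling between control-based bounds plus 3 SD, cut at about 20% in these data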;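 also: 0% = DMSO wells while the 100% control is not disclosed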
ADAM10 counter = inhibits human ADAM10 in ADAM17 exosite counter-screen; shares compounds with ADAM17 inh; recombinant ADAM10, EDANS/DABCYL FRET peptide cleavage, 3 h; inhibition, % at 6.95 µM; 2,900 compounds, 47% hits; AID 743256;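 active = mean inhibition over the triplicate runs exceeds the activity threshold set in the earlier primary screen, cut at about 20% in these data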;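 also: 0% = DMSO wells and 100% = marimastat wells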
ADAM17 confirm = human ADAM17 inhibition, confirmation | AID 743257 | shares compounds with ADAM17 inh | inhibition, % at 6.95 µM | 2,900 compounds, 65% hits | recombinant ADAM17, EDANS/DABCYL QFRET peptide cleavage;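 active = mean inhibition across replicates above the hit cutoff set in the primary screen, cut at about 8.5% in these data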;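 also: 0% = DMSO wells and 100% = marimastat wells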
Numbers without * were called inactive; i = inactive; . = no result shown.

SMILES	ADAM17 inh	sPLA2-III inh	CendR NRP1 mod	proKLK7 act	ADAM10 inh	ADAM10 counter	ADAM17 confirm
O=C(Cn1c(=O)sc2ccccc21)Nc1ccc(S(=O)(=O)N2CCCCC2)cc1	8.8*	-28.7	1.1	0.1	10.9	29.9*	16.8*
CCN(C(=O)[C@@H](C)[C@@H](O)c1ccc(C(C)=O)cc1)c1ccccc1	-4.0	9.0	.	0.1	-10.7	.	.
Cc1ccc(S(=O)(=O)N/N=C/c2cccc3c2OCCO3)cc1	-3.2	4.2	-10.9	0.0	-12.5	.	.
CCOC(=O)[C@@]12CCC3=C1N(CCC3)C(=O)[C@H](CC(=O)N1CCC(c3ccccc3)CC1)C2	-6.2	3.0	.	0.2	2.5	.	.
CCCCNC(=O)C[C@H]1C[C@@]2(C(=O)OC)C(=C[C@H](C(C)C)O[C@@H]2C2CC2)N(Cc2ccc3c(c2)OCO3)C1=O	-3.0	-2.5	.	0.2	1.7	.	.
C=CC[C@@H](CC(=O)N[C@H](CO)Cc1ccccc1)C(=O)N[C@H](COC(=O)[C@@H](CC=C)Cc1ccc(F)cc1)C(C)(C)C	8.7*	-39.0	-14.2	-0.2	16.1	33.6*	19.2*
CCC[C@H]1[C@@H](N)CC[C@@]23CCCN2C(=O)CCC[C@@H]13	0.7	7.4	.	.	3.8	.	.
CC1=Nc2cc(C(=O)NCCN3CCOCC3)ccc2Sc2c(C)ccc(C)c21	9.3*	-14.5	-1.8	0.8	1.3	-14.7	-0.4
CC(C)CC(=O)NC(=S)Nc1nc(-c2cccc3ccccc23)cs1	13.8*	10.8	-3.8	0.8	19.5	17.0	8.1
C=CC[C@@H](CC(=O)N[C@H](CO)Cc1ccccc1)C(=O)N[C@H](COC(=O)[C@@H](CC=C)Cc1ccc(F)cc1)Cc1c[nH]c2ccccc12	11.3*	-94.3	4.7	0.4	24.4*	44.4*	22.0*
O=C(CSc1nnc(-c2ccccc2)n1-c1ccccc1)Nc1ccccc1-c1ccccc1	0.5	-16.2	.	0.6	3.3	.	.
Cc1nn(-c2ccccc2)c(N2CCCC2)c1C=O	-1.6	1.4	-2.7	-0.7	-10.8	.	.
COc1ccc(NC(=O)c2cccc(N3C(=O)C4C5CCC(C5)C4C3=O)c2)cc1 (centres undefined)	11.0*	-12.7	-4.3	0.5	2.0	11.9	7.8
Cc1ccccc1OC(C)C(=O)Nc1ccc(S(=O)(=O)Nc2nccs2)cc1 (centres undefined)	-0.8	-40.3	0.3	1.5	-2.5	.	.
COC(=O)C[C@@H]1CC[C@@H]2[C@H](COc3ccc(NC(=O)c4cccc(OC)c4)cc3C(=O)N2C)O1	0.9	4.8	.	-0.5	-2.6	.	.
c1ccc(-c2c[nH]c3ccc(OCc4ccc5ccccc5n4)c(-c4ccccc4)c23)cc1	4.6	2.6	.	0.7	2.2	.	.
CN(Cc1ccco1)S(=O)(=O)c1ccc2c(c1)CCN2C(=O)CC(C)(C)C	2.7	-7.4	.	0.5	1.7	.	.
Cc1ccccc1-c1nc(S(=O)(=O)c2ccc(Br)cc2)c(NCc2cccnc2)o1	9.9*	-27.5	-7.1	-4.2	19.3	15.8	25.2*
COc1ccc(CCN(C(=O)C(F)(F)F)C(C(=O)NC2CCCCC2)c2cccs2)cc1 (centres undefined)	3.2	-0.6	-5.2	-0.1	7.9	.	.
O=C(Nc1ccc(Cl)cc1)N1CCCN(Cc2ccc(F)cc2)C1	10.1*	-19.9	-4.7	-0.5	7.4	13.2	10.7*
O=C(O)c1ccc2c(c1)C(=O)N(c1ccccc1-c1ccccc1)C2=O	0.0	-0.3	4.0	0.6	-2.9	.	.
COc1ccc(C(O)c2nc(-c3cccc(C(F)(F)F)c3)cs2)cc1 (centres undefined)	12.7*	-1.3	1.2	0.1	9.4	26.7*	13.3*
Clc1cccc(Cl)c1CON/C=N/c1ncnc2sccc12	3.3	7.8	-0.4	0.1	5.4	.	.
COC(=O)[C@]12C[C@H](CC(=O)N3CCN(C(=O)c4ccco4)CC3)C(=O)N(Cc3ccc(Cl)cc3Cl)C1=C[C@H](COCc1ccccc1)O[C@@H]2C	12.6*	-22.2	.	0.6	16.5	17.6	10.1*
O=C(Nc1ccc(C(=O)N2CCN(c3ccc(F)cc3)CC2)cc1)C1=CSCCO1	0.4	-8.3	-0.7	0.3	-2.6	.	.
SMILES	ADAM17 inh	sPLA2-III inh	CendR NRP1 mod	proKLK7 act	ADAM10 inh	ADAM10 counter	ADAM17 confirm
C[C@]12c3[nH]c4ccccc4c3CCN1C(=O)C(CC(=O)NCc1cccc(C(F)(F)F)c1)C[C@@H]2C(=O)N1CCOCC1 (some centres undefined)	0.0	-8.6	0.9	0.3	4.4	.	.
CCCc1nc2c(C)cc(Br)cn2c1Cc1ccsc1	-5.8	-8.2	9.9	0.1	-10.7	.	.
Cc1ccc(CN2C(=O)[C@H]3Cc4c([nH]c5ccccc45)C(C)(C)N3C2=O)cc1	11.7*	-21.7	-4.4	1.9	18.3	18.0	11.9*
Cc1cccc(C)c1NC(=O)CNc1ccccc1	11.0*	3.2	0.0	0.1	16.6	3.2	3.3
O=S(=O)(c1ccccc1)N(CC(O)Cn1c2ccccc2c2ccccc21)c1ccccc1 (centres undefined)	14.0*	-18.3	17.0	-0.7	13.3	12.4	17.1*
COc1ccc2c(CN3CCCC3)cc(=O)oc2c1	-141.6	-3.5	-2.3	3.2	i	.	.
CC(=O)Nc1ccc(S(=O)(=O)NCCSCc2cccc(Cl)c2)cc1	8.9*	-30.4	-11.7	-0.2	15.5	6.5	4.6
COC(=O)C1CCCN(C(=O)C2CCN(S(=O)(=O)c3ccccc3[N+](=O)[O-])CC2)C1 (centres undefined)	2.3	-2.4	.	0.0	0.6	.	.
O=C(NC1CCCCN(Cc2ccc(Cl)cc2)C1=O)c1ccc(COc2ccccc2)cc1 (centres undefined)	-4.8	8.8	.	0.1	-9.0	.	.
C/C(=N\NC(=O)CNC(=O)C(c1ccccc1)c1ccccc1)c1ccc(C(C)(C)C)cc1	10.4*	-9.1	-1.5	0.1	12.9	4.5	1.9
Cc1cc(C)c(S(=O)(=O)/N=C2\C=C(Nc3ccc(C(=O)O)cc3)C(=O)c3ccccc32)c(C)c1	0.1	-12.9	22.8	-0.5	4.3	.	.
CCN(CC(O)CON=C1c2ccccc2-c2ccccc21)S(=O)(=O)c1ccc(C)cc1 (centres undefined)	9.4*	-48.6	-2.8	-3.3	17.0	22.3*	16.9*
CN1C(=O)/C(=C2\SC(=S)N(CCCCCC(=O)O)C2=O)c2ccccc21	-8.4	4.8	2.6	0.1	2.0	.	.
CCCCOc1ccc(NC(=O)CN2CCN(Cc3ccccc3)CC2)cc1	8.8*	-10.3	-16.1	-0.3	14.4	-1.9	3.8
CC(C)=CCC/C(C)=C/C[C@]12C[C@H](C(=O)O)N(C(=O)OC(C)(C)C)[C@@H]1N(C(=O)OC(C)(C)C)c1ccccc12	-2.7	3.6	.	.	8.2	.	.
CCOC(=O)[C@@]12CCCC3=C1N(CCC3)C(=O)[C@H]2CC(=O)NCc1ccccc1	-1.7	1.6	.	0.3	-1.7	.	.
CCOc1ccc(NS(=O)(=O)c2cc(NC(=O)CCC(=O)c3cccs3)ccc2Cl)cc1	9.1*	-35.3	-3.2	-0.7	14.0	18.4	10.3*
COc1cccc(-c2noc(C(C)n3nc(C)c([N+](=O)[O-])c3C)n2)c1 (centres undefined)	13.1*	-9.4	12.6	-0.5	15.9	13.1	6.3
CCOC(=O)C1=C(O)/C(=C/c2ccc(-c3ccccc3C(=O)O)o2)SC1=Nc1ccc(OC)cc1	9.5*	1.1	-118.7	0.1	11.5	9.3	8.8*
